In PMC5540273 (PLoS ONE, 2017):

Experiments:
Conditions in all cases: concentration: 1 μM, replicates: in singlicate; n = 1
[1] = tested on: HIPK2
[2] = tested on: HIPK3
[3] = tested on: HIPK4
[4] = tested on: HPK1
[5] = tested on: HUNK
[6] = tested on: ICK
[7] = tested on: IGF1R
[8] = tested on: T1, IKK-alpha
T1 construct: gene CHUK

[9] = tested on: T2, IKK-beta
T2 construct: gene IKBKB

[10] = tested on: T3, IKK-epsilon
T3 construct: gene IKBKE
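Also: KINOMEscan kinase panel screen.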

Structure (SMILES)	%Inh [1] [%]	%Inh [2] [%]	%Inh [3] [%]	%Inh [4] [%]	%Inh [5] [%]	%Inh [6] [%]	%Inh [7] [%]	%Inh [8] [%]	%Inh [9] [%]	%Inh [10] [%]
Nc1nc(-c2cccnc2)c(-c2ccnc3ccccc23)s1 [GW684083]	0	0	0	28	0	0	13	20	0	21
Cc1cccc(-c2nc(Nc3ccc4[nH]nnc4c3)c3ccccc3n2)n1 [GW867587]	0	0	0	0	37	0	0	0	0	0
O=C(Nc1n[nH]c2nc(-c3ccco3)c(Br)cc12)c1ccc(CN2CCCC2)cc1.O=C(O)[C@H](O)[C@@H](O)C(=O)O [SB-742352]	0	0	0	17	0	37	0	0	0	0
CCc1nc(-c2cccc(C)c2)c(-c2ccnc(NC(=O)c3ccccc3)c2)s1	9	0	0	0	0	59	2	0	0	100
Cn1cc(-c2ccc3c(c2)CCN3C(=O)Cc2cccc(C(F)(F)F)c2)c2c(N)ncnc21 [GSK2606414]	0	16	0	6	0	4	0	13	7	4
